Measurements: PubChem BioAssay
The source made the active and inactive calls.

What was measured:
[1] = small molecules captured by biotinylated probe aFSTL3 – biochemical, small-molecule microarray, fluorescence 635/667, stem cell growth factor project, primary screen (AID 1064); details: higher = more signal;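 further: measures binding of the biotinylated anti-FSTL3 antibody to printed compounds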
[2] = binders from COS7 lysate, DM2A8 probe, primary screen, torsin A project, cell lysate, small-molecule microarray, fluorescence 635/667 (AID 1065); details: higher = more signal, COS7 lysate expressing mutant human TOR1A
[3] = small molecules captured by biotinylated probe aFGF2 – biochemical, small-molecule microarray, fluorescence 635/667, stem cell growth factor project, primary screen (AID 1067); details: higher = more signal;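 further: measures binding of biotinylated aFGF2 protein to printed compounds on slides; z-score merges feature fluorescence and signal-to-noise across triplicate slides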
[4] = small molecules captured by biotinylated probe aFGF10 – biochemical, small-molecule microarray, fluorescence 635/667, stem cell growth factor project, primary screen (AID 1071); details: higher = more signal;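 further: score merges 667 nm spot intensity and signal to noise from triplicate slides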
[5] = target: Neurogenic locus notch homolog protein 2 (Homo sapiens) (UniProt Q04721); test: small molecules binding Notch2 protein – biochemical, small-molecule microarray, 635 nm fluorescence, stem cell growth factors, primary screen (AID 1073); details: higher = more signal
[6] = target: Pro-neuregulin-1, membrane-bound isoform (Homo sapiens) (UniProt Q02297); test: small molecules binding neuregulin-1 protein – biochemical, small-molecule microarray, fluorescence 635/667, psychiatric disease protein project, primary screen (AID 1075); details: NRG1 binding, 635 nm fluorescence, higher = more signal;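 further: score combines 667 nm spot fluorescence with signal to noise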
[7] = test system: Neuregulin-1 EGF-like domain; test: small molecules binding NRG1 EGF domain – biochemical, small-molecule microarray, 635 nm fluorescence, primary screen (AID 1081); details: higher = more signal;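 further: binding of the protein to compounds printed on small-molecule microarray slides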
[8] = FRG1 expression reporter modulators in myotubes – cell-based, C2C12 myotubes, firefly/Renilla luciferase, luminescence, FRG1 inhibition for FSHD, primary screen (AID 1084); details: FRG1 promoter luciferase, higher = more signal, called active from +8 up or from −8 down
[9] = small molecules captured by biotinylated probe aFST – biochemical, small-molecule microarray, fluorescence 635/667, stem cell growth factor project, primary screen (AID 1086); details: higher = more signal;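 further: score merges 667 nm fluorescence with signal-to-noise of each printed compound spot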
[10] = binders of probe aHhip on microarray, primary screen, stem cell growth factor project, biochemical, small-molecule microarray, fluorescence 635/667 (AID 1087); details: higher = more signal;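 further: score merges spot fluorescence at 667nm with spot signal to noise ratio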
[11] = test system: PRMT1 (protein arginine N-methyltransferase 1); test: small molecules binding arginine methyltransferase PRMT1 – biochemical, small-molecule microarray, 635 nm fluorescence, primary screen (AID 1088); details: higher = more signal;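 further: binding of Prmt1 protein to compounds spotted on small-molecule microarray slides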
[12] = growth effects on S. cerevisiae YJM789 – YJM789 clinical isolate, OD600, 24 h, basal, primary screen (AID 1089); details: higher = more signal, called active from +8 up or from −8 down;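 further: growth of clinical yeast isolate S. cerevisiae YJM 789 seeded 1000 cells per well; test concentration not given here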
[13] = S. pombe growth modifiers, basal conditions – strain 972, OD600, 24 h, no modulator, primary screen (AID 1090);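 further: basal condition with compound alone and no growth modifier present; test concentration not given here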; details: S. pombe 972 growth, higher = more signal, called active from +8 up or from −8 down
[14] = budding yeast growth modifiers under rapamycin – strain BY4716, OD600, 96 h, primary screen (AID 1091); further: test concentration not given here; details: S. cerevisiae BY4716 + rapamycin, higher = more signal, called active from +8 up or from −8 down
[15] = target: Torsin-1A-interacting protein 2 (Homo sapiens) (UniProt Q8NFQ8); test: small molecules binding lysate-expressed LULL1 – cell lysate, human LULL1 lysate, 635/667 nm fluorescence, primary screen (AID 1092); details: small-molecule microarray, hLULL1 lysate binding, 635 nm fluorescence; higher = more signal;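 further: probe is lysate of COS7 cells overexpressing human LULL1; score merges per-feature 667 nm fluorescence with signal-to-noise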
[16] = optical density change of DRC41 E. coli – strain DRC41, OD650, 24 h, E. coli filamentation project, primary screen (AID 1093);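 further: MC1000 strain lacking acrAB efflux and sulA so SOS filamentation is blocked; test concentration not given here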; details: E. coli DRC41 growth, higher = more signal, called active from +8 up or from −8 down
[17] = probe aLefty2 binding to arrayed compounds – biochemical, biotinylated probe, 635/667 nm fluorescence, primary screen (AID 1094); details: small-molecule microarray, higher = more signal;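 further: score merges spot fluorescence near 667 nm with spot signal-to-noise ratio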
[18] = test system: Noggin (protein binding on small-molecule microarray); test: small molecules binding Noggin protein – biochemical, 635/667 nm fluorescence, primary screen (AID 1095); details: 635 nm fluorescence, higher = more signal;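 further: score merges 667 nm feature fluorescence with signal to noise over triplicate slides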
[19] = target: Neurogenic locus notch homolog protein 3 (Homo sapiens) (UniProt Q9UM47); test: small molecules binding NOTCH3 protein – biochemical, 635/667 nm fluorescence, primary screen (AID 1096); details: small-molecule microarray, 635 nm fluorescence, higher = more signal
[20] = probe aEGFR binding to arrayed compounds – biochemical, biotinylated probe, 635/667 nm fluorescence, primary screen (AID 1097); details: small-molecule microarray, higher = more signal;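 further: probe is a biotinylated anti-EGFR antibody binding compounds printed on slides; score combines fluorescence near 667 nm and signal to noise of each spot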

Sequence of Neurogenic locus notch homolog protein 2 (Homo sapiens) (Q04721 whole entry, looked up, canonical isoform): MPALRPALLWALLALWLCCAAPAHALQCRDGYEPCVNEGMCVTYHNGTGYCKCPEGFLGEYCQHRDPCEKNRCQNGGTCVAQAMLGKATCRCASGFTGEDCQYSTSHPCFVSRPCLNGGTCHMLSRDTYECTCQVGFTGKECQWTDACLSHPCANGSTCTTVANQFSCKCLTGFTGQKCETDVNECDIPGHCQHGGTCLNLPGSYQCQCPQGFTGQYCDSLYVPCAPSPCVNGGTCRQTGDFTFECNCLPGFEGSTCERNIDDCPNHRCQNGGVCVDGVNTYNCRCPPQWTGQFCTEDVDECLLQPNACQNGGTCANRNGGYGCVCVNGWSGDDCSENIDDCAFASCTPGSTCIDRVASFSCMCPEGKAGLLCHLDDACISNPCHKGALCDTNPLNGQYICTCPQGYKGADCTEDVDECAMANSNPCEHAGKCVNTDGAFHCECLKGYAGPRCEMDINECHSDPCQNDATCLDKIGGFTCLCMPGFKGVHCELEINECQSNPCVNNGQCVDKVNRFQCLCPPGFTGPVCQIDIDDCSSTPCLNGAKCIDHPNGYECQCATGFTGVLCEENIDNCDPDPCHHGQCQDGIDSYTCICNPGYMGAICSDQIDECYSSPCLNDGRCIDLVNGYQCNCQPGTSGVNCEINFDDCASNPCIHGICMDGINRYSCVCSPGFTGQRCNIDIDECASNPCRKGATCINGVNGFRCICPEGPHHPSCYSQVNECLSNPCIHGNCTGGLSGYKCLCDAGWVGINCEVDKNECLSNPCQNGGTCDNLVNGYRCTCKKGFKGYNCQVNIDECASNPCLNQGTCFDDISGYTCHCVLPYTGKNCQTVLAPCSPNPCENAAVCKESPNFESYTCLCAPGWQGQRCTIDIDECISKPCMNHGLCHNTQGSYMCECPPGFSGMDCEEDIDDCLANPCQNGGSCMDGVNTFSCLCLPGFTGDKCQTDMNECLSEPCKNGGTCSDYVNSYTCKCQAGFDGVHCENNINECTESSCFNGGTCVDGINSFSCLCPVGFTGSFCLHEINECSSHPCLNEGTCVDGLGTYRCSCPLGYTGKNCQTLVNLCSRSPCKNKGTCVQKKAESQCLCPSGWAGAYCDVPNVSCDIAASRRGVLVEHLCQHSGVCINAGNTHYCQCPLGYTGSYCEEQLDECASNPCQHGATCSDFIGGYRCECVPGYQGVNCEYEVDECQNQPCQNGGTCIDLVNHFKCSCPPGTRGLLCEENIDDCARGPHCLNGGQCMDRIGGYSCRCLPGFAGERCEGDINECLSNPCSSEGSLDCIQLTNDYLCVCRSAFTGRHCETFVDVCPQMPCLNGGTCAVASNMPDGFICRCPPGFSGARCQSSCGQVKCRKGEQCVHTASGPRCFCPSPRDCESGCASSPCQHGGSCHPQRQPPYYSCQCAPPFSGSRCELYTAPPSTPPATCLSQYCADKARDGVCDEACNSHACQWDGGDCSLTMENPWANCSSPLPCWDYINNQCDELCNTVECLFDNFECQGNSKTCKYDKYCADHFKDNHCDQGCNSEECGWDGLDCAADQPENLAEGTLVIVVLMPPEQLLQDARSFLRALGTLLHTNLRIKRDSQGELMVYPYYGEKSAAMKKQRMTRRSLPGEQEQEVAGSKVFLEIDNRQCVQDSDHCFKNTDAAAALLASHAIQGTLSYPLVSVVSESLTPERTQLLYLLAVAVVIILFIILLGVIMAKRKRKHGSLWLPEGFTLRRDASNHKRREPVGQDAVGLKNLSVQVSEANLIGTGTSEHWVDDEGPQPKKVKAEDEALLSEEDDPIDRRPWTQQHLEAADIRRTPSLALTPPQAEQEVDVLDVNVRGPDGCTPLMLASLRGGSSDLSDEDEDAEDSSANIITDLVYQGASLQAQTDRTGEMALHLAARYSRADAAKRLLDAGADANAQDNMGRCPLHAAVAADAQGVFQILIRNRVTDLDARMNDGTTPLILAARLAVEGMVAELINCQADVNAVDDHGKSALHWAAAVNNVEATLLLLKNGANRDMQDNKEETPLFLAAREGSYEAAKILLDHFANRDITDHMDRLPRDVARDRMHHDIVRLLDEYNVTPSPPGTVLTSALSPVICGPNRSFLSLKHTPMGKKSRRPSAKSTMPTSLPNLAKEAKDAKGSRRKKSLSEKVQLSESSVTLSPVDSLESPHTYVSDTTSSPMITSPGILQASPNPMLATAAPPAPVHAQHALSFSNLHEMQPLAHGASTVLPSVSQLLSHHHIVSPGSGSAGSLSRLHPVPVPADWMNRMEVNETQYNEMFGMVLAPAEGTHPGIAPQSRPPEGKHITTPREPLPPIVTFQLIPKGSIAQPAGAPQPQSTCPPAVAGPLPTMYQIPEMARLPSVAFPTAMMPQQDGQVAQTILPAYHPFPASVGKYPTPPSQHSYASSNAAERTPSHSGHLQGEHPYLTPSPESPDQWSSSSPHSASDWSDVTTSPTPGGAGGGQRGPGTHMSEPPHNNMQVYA
Sequence of Neurogenic locus notch homolog protein 3 (Homo sapiens) (Q9UM47 whole entry, looked up): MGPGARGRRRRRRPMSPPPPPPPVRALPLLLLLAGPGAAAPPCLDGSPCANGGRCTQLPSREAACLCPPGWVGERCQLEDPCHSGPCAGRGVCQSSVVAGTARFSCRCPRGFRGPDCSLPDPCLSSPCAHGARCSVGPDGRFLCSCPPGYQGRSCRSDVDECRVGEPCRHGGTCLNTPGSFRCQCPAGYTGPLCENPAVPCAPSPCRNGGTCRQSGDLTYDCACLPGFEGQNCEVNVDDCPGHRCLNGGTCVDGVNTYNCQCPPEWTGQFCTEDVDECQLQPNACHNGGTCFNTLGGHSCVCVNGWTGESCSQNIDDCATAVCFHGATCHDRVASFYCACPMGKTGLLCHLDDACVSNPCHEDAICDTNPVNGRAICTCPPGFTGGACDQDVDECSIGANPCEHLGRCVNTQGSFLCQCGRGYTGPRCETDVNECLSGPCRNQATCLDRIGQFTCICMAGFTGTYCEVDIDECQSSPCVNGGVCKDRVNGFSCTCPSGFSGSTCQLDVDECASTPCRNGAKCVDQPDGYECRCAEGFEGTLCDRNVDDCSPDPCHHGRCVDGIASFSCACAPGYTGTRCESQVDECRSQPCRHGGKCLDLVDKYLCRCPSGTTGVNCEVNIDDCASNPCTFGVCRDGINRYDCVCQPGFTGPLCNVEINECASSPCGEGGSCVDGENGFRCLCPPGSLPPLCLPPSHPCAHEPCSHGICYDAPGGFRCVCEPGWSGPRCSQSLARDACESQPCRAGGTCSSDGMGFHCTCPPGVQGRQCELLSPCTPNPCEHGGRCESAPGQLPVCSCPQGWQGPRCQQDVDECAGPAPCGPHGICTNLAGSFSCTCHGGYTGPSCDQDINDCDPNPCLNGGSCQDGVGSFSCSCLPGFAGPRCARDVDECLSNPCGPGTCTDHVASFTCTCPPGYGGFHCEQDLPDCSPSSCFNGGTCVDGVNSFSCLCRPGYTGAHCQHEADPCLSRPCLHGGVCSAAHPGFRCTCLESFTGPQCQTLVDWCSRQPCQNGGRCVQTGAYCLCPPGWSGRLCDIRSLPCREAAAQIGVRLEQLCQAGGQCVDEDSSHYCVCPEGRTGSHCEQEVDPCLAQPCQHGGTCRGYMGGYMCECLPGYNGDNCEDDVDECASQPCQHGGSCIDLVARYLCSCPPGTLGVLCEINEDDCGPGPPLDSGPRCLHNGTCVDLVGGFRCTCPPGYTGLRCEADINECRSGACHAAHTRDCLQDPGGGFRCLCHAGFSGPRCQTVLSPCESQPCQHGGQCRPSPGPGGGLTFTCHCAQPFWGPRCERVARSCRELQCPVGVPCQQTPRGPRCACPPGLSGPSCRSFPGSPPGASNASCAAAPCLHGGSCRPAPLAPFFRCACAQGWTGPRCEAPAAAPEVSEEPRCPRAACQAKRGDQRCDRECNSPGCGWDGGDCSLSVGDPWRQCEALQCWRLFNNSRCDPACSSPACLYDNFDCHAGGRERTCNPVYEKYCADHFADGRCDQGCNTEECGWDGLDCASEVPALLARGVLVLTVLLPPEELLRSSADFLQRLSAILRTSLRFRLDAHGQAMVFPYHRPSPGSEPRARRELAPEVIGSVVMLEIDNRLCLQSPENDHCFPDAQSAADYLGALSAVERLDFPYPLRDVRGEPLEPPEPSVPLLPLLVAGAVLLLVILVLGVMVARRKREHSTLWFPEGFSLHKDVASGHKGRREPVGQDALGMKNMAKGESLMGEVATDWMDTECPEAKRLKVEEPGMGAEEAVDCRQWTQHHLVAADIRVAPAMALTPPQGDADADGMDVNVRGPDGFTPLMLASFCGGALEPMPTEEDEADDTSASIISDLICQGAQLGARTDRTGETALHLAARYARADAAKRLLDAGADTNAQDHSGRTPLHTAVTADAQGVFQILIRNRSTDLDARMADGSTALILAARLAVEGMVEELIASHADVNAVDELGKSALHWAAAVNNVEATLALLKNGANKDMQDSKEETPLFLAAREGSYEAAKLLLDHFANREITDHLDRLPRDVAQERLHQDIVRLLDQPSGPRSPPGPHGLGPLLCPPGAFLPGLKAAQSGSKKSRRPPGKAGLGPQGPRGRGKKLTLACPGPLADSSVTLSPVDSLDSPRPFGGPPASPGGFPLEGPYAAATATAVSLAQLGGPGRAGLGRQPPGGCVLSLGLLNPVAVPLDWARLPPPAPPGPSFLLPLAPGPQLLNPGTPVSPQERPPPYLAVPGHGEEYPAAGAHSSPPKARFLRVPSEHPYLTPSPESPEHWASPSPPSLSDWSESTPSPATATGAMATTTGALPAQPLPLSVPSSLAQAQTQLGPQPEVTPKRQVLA

| SMILES | composite z-score [1] | composite z-score [2] | composite z-score [3] | composite z-score [4] | composite z-score [5] | composite z-score [6] | composite z-score [7] | z-score [8] | composite z-score [9] | composite z-score [10] | composite z-score [11] | z-score [12] | z-score [13] | z-score [14] | composite z-score [15] | z-score [16] | composite z-score [17] | composite z-score [18] | composite z-score [19] | composite z-score [20] |
| --- | --- | --- | --- | --- | --- | --- | --- | --- | --- | --- | --- | --- | --- | --- | --- | --- | --- | --- | --- | --- |
| O=C1c2ccccc2[C@@]2(Cc3ccccc3N(Cc3ccccc3)C2=O)[C@H](c2ccc(CO)cc2)N1Cc1ccccc1Cl | 0.209 | -0.337 | -0.0934 | -0.127 | -1.04 | -0.579 | -1.13 | 1.13 (inactive) | -0.164 | -0.0541 | 0.11 | -0.251 (inactive) | -0.602 (inactive) | -2.35 (inactive) | -0.394 | -0.499 (inactive) | -0.0812 | -0.109 | -0.149 | -0.146 |
| COC(=O)[C@@]1(Cc2ccccc2)[C@H]2c3cc(C(=O)N(C)C)n(CCO)c3C[C@H]2CN1C(=O)c1ccccc1 | 0.348 | 0.0312 | 0.152 | 1.14 | 1.39 | 1.93 | 1.17 | 1.27 (inactive) | 0.647 | -0.418 | 0.805 | 0.136 (inactive) | 0.612 (inactive) | 0.26 (inactive) | 4.04 | -0.508 (inactive) | 0.381 | -0.779 | 1.02 | 0.418 |
| O=C(NC1CC1)[C@@H]1c2ccccc2C(=O)N(Cc2ccc(OC(F)(F)F)cc2)[C@H]1c1ccc(CO)cc1 | 0.0273 | 0.314 | -0.0418 | -0.0789 | 0.354 | 1.38 | 0.793 | -0.859 (inactive) | 0.0427 | -0.0994 | 0.696 | -0.112 (inactive) | -0.636 (inactive) | -1.51 (inactive) | 1.76 | 0.577 (inactive) | -0.0943 | 0.818 | 0.377 | -0.0679 |
| O=C1C2C=CC(C(O)C3CCCCC3)N(n3cnnc3)C2C(=O)N1Cc1ccccc1 (stereo not given) | -0.0187 | 0.396 | 0.0498 | 0.792 | 0.884 | 1.07 | 1.3 | 1.11 (inactive) | 1.47 | -0.299 | 1.51 | -0.509 (inactive) | 0.266 (inactive) | -0.98 (inactive) | 3.15 | 0.596 (inactive) | 0.145 | 0.915 | 1.06 | 0.0201 |
| CC1CC/C=C\[C@H]2OC34C=CCN(Cn5nnc6ccccc65)C(=O)[C@H]3N(CCCCCCO)C(=O)[C@@H]4C2C(=O)O1 (stereo not given in full) | 0.372 | -1.11 | -0.176 | -0.539 | -0.964 | 2.14 | 1.59 | -0.863 (inactive) | -0.541 | -0.169 | -0.526 | 0.28 (inactive) | -0.0728 (inactive) | 0.105 (inactive) | 2.9 | 0.167 (inactive) | -0.205 | -1.09 | -0.368 | -0.33 |
| COc1ccc([Si](C)(C)[C@H]2[C@H](CC(=O)N3Cc4ccccc4C[C@H]3CO)O[C@@]3(C(=O)N(C)c4ccccc43)[C@@H]2C)cc1 | 0.271 | 1.09 | -0.081 | 0.583 | 0.647 | 1.65 | 1.36 | -3.34 (inactive) | 0.596 | 0.315 | 1.53 | -1.52 (inactive) | -2.06 (inactive) | -0.0615 (inactive) | 2.13 | 0.456 (inactive) | 0.173 | 1.91 | 1.08 | -0.0839 |
| C=CC[C@@]1(C(=O)N(C)C)N=C(c2ccc(OCCCO)cc2)O[C@@H]1c1ccccc1CN=[N+]=[N-] | 0.151 | 0.448 | -0.0004 | 1.01 | 1.61 | 1.68 | 1.17 | -2.64 (inactive) | 1.18 | 0.0373 | 1.55 | -0.127 (inactive) | -0.0815 (inactive) | -0.64 (inactive) | 3.33 | 1.42 (inactive) | 0.264 | 1.77 | 1.07 | 0.538 |
| CCCC=C(CCC)[C@@H](NC(=O)c1ccc(C(F)(F)F)cc1)c1ccc(C(F)(F)F)cc1 | 0.625 | 0.629 | 0.171 | 0.669 | 1.57 | 1.82 | 0.588 | -4.76 (inactive) | 1.04 | -0.0965 | 1.41 | 1.13 (inactive) | 1.17 (inactive) | 1.23 (inactive) | 3.26 | -0.35 (inactive) | 0.315 | -0.0005 | 1.11 | 0.208 |
| O=C1[C@@H]2[C@@H](CC(COc3ccccc3)=C([C@H](O)CCc3ccccc3)[C@@H]2CO)C(=O)N1Cc1ccccc1 | -0.379 | 0.364 | -0.187 | 0.0395 | 0.719 | 0.433 | 1.01 | -0.643 (inactive) | 0.391 | 0.0176 | 1.08 | 0.77 (inactive) | 0.369 (inactive) | 3.2 (inactive) | 1.39 | 0.707 (inactive) | -0.176 | 0.127 | 0.453 | -0.0828 |
| C=C(CCCC)/C(=C/C[C@H](OC(=O)c1ccncc1)c1ccc(OCCO)cc1)c1cnc2ccccc2c1 | 0.102 | 1.23 | -0.121 | 0.322 | 1.12 | 1.33 | 1.23 | -0.791 (inactive) | 0.402 | -0.124 | 1.51 | 0.144 (inactive) | -2.06 (inactive) | 0.199 (inactive) | 1.26 | 0.7 (inactive) | -0.0306 | 1.17 | 1.09 | 0.0129 |
